Screens: PubChem, National Center for Advancing Translational Sciences (NCATS)
An excerpt weighted towards active compounds, which were near 9.5% of everything screened.
NPSR antag = antagonists of human neuropeptide S receptor cAMP signaling; Q6W5P4; CHO-NPSR cells, cAMP TR-FRET, antagonist mode; 1% of 220,000 active; AID 1461; Potency, µM (titrated, usually from 38.3 µM), without a hit: at the top dose activity change, negative = inhibition, usual class: inhibitors; also: nearly all actives have a fitted effect of over 50% in size
Target sequence (Q6W5P4 whole entry, looked up): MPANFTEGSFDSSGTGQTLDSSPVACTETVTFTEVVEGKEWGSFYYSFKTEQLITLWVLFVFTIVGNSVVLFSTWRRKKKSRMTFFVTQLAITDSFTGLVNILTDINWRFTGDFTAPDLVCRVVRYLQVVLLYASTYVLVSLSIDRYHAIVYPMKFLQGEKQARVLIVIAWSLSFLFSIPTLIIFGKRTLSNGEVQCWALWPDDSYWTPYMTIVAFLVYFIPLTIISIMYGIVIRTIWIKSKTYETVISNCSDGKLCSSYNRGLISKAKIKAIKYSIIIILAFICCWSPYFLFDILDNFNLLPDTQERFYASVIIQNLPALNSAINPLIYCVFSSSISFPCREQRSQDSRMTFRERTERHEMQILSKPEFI
Tau fibril ThT = blocks human tau fibril formation measured by thioflavin T; P10636; recombinant tau K18 P301L, heparin-induced fibrillization, ThT fluorescence; Potency, µM (titrated, usually from 57.4 µM), for the others: at the highest dose activity, negative = inhibition, usual class: inhibitors; 2.1% of 270,000 active; also: nearly all actives have a fitted effect of over 55% in size
Target sequence (P10636 561-689 P618L limits assumed): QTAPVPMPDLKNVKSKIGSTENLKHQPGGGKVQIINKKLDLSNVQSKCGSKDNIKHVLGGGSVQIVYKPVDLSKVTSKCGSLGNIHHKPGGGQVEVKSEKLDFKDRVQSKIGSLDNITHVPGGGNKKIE
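Fibril formation assay: tau K18 P301L at 15 uM with trace Alexa 594 label, heparin inducer 20 uM, pH 7 sodium acetate buffer, 37 C for 6 hr; endpoint ThT signal.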
ALDH1A1 inh = inhibitors of human aldehyde dehydrogenase 1A1; Purified ALDH1A1, NADH fluorescence, propionaldehyde substrate; Potency, µM (top dose mostly 75.3 µM), inactives show at the highest dose activity, negative = inhibition, hits mostly inhibitors; 7.3% of 220,000 active; AID 1030; active = well fitted inhibition curve with a large enough effect, not every such curve was filed as active; inconclusive = small, poorly fitted or top-dose-only effect, or another doubt; inactive = no such curve, though single readings can be large or run the other way;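 also: plate controls were no enzyme wells and a reference inhibitor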
Tau fluor counter = counter-screen for tau fibril formation inhibitors. 0.93% of 280,000 active. Potency, µM (highest dose often 57.7 µM), without a hit: at the top dose activity change, negative = decrease. tau K18 P301L Alexa594 fluorescence, heparin fibrillization; also: nearly all actives have a fitted effect of over 55% in size
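Human tau K18 P301L (15 uM unlabeled, 0.24 uM Alexa 594-labeled) in 100 mM sodium acetate pH 7 with 20 uM heparin, 6 hr at 37 C. ThT 30 uM added, 1 hr ambient; Alexa 594 FP and total fluorescence read at 555/632 nm.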
HPGD block = inhibitors of human 15-hydroxyprostaglandin dehydrogenase (HPGD) | purified HPGD, NADH fluorescence kinetic, PGE2 substrate | 4.3% of 150,000 active | Potency, µM, for the others: at the highest dose activity change, negative = inhibition, usual class: inhibitors | P15428; active = well fitted inhibition curve with a large enough effect, not every such curve was filed as active; inconclusive = small, poorly fitted or top-dose-only effect, or another doubt; inactive = no such curve, though single readings can be large or run the other way
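20 nM HPGD preincubated 15 min at room temperature with compound in 50 mM Tris-HCl pH 8, 0.01% Tween 20. Started with 1 mM NAD+ and 30 uM prostaglandin E2; NADH fluorescence (360/450 nm) read 5 times over 30-s intervals, last minus first.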
Tau FP inhib = tau fibrillization inhibition (FP). P10636. K18 P301L tau heparin fibrillization, Alexa594 FP, 6 h. Potency, µM (doses to about 57.7 µM), without a hit: at the top dose activity, negative = inhibition, hits mostly inhibitors. 0.39% of 280,000 active. AID 1468; also: nearly all actives have a fitted effect of over 55% in size
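Human tau K18 […] P301L fragment, 15 uM unlabeled plus 0.24 uM Alexa 594-labeled tau (final), with compound and 20 uM heparin in 100 mM sodium acetate pH 7; 6 hr at 37 C, then Alexa 594 FP read.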
* hit, by the source's call; ? = inconclusive; / = no result shown; [ ] = another dose, or the depositor's remark. Unless noted, calls follow the shape of the dose curve; as a rule, active = well fitted curve in the direction sought with a large enough effect; inconclusive = small, poorly fitted or top-dose-only effect, or another doubt; inactive = no such curve, though single readings can be large; an effect the other way counts as inactive or inconclusive. Unless noted, % is scaled to controls: 0 for no effect and ±100 for the full control effect; potency is read from the fitted curve at half-maximal effect.

SMILES	NPSR antag	Tau fibril ThT	ALDH1A1 inh	Tau fluor counter	HPGD block	Tau FP inhib
O=C(CCn1cccn1)Nc1ccc(Br)cc1F	/	-1%	/	2%	/	-1%
Cc1nc(C)c(C(=O)C2=C(O)C(=O)N(CCCN(C)C)C2c2ccco2)s1 (stereo unspecified)	0%[46.1 µM]	-5%	?	6%	-12%	0%
O=C(O)CCC(=O)Nc1ccc(C(=O)N2CCCCC2)cc1	4%[46.1 µM]	2%	-6%	3%	0.71µM*	-6%
C=CCN1C(=O)C(Cc2ccc(OC)cc2)S/C1=N/N=C/c1ccco1 (stereo unspecified)	-7%[46.1 µM]	-11%	7.1µM*	-11%	-25%	3%
CCSc1c(C(=O)NC)ccc2c1C(=O)c1ccccc1C2=O	4%[46.1 µM]	?	?	-9%	-7%	6%
CCCC(C1=C(O)CC(C)(C)CC1=O)C1C(=O)CC(C)(C)CC1=O (stereo unspecified)	-4%[46.1 µM]	?	22µM*	-12%	0%	?
Cc1ccc(CNc2nc(-c3ccco3)nn2S(C)(=O)=O)cc1	/	16%	/	-6%	/	-2%
CCOC(=O)c1c(-c2ccccc2)csc1NC(=O)c1nc(SCC)ncc1Cl	/	-15%	/	-22%	/	-15%
CCCCCCCCCCCCCCCC(=O)NCC(COP(=O)([O-])OCC[N+](C)(C)C)OCC (stereo unspecified)	10µM*	?	-4%	-7%	-8%	7%
O=C1N/C(=N\S(=O)(=O)Cc2ccccc2)S/C1=C/c1cc([N+](=O)[O-])ccc1O	-12%	5µM*	?	?	/	1%
Cc1c(Cl)cccc1NC(=O)c1ccc2c(c1)CCN2S(=O)(=O)c1ccccc1	/	-2%	/	-20%	/	-14%
COc1c2ccoc2cc2oc(C)cc(=O)c12	/	-5%	-8%	3%	?	4%
Cc1cc(C)nc(-n2ncc3c2CC(c2ccc(F)cc2)CC3=O)n1 (stereo unspecified)	5%	6%	-5%	5%	/	2%
C=CCn1c(SCc2nc3sc(C(=O)O)c(C)c3c(=O)[nH]2)nnc1-c1ccc(C(C)(C)C)cc1	14%	?	20µM*	-11%	/	2%
C=CCN1C(=O)/C(=c2\sc3nc(=O)c(Cc4ccc(OC)c(OC)c4)nn3c2=O)c2ccccc21	-10%	28µM*	3.2µM*	-30%	/	?
CCOC(=O)c1cnn(CCOC(=O)c2ccccc2)c1NC(=O)c1ccccc1	18%	-2%	3%	-2%	-7%	8%
O=c1cc(-c2cccc(O)c2)oc2ccc(O)cc12	/	-10%	?	-7%	7.1µM*	?
Cc1nc2cc(-c3ccsc3-n3c(C)ccc3C)[nH]n2c(=O)c1Cl	-11%[46.1 µM]	14µM*	-10%	?	-15%	?
CC(C)CCn1c(O)c(N=Nc2ccccn2)c2ccccc21	-26%	?	0.35µM*	-28%	-10%	-14%
N#C/C(=C/c1ccc(N2CCCCC2)o1)C(=O)Nc1ccc(Cl)cc1	-7%[46.1 µM]	?	-11%	-12%	-9%	11%
CC1=C(c2ccc(C(C)C)cc2)S(=O)(=O)N=C1N1CCN(c2ccccc2F)CC1	/	6%	/	8%	/	?
CCCCCOc1ccc(CSCCNC(=S)Nc2ccccc2)cc1	-45%	-13%	-7%	?	-19%	13µM*
CS(=O)(=O)N1CCC2(CC1)CN(C(=O)Nc1cccc(F)c1)C2	/	/	7%	/	2%	/
CCOC(=O)c1sc2nc(CSc3ccccc3)nc(N3CCCN(C)CC3)c2c1C	?	?	28µM*	-8%	/	-1%
Cc1cc(NC(=O)c2ccccc2)c(Cl)cc1N	8%	-7%	/	-2%	/	10%
SMILES	NPSR antag	Tau fibril ThT	ALDH1A1 inh	Tau fluor counter	HPGD block	Tau FP inhib
CC1=NN(c2ccc(C)c(C)c2)C(=O)C1C(c1cccc(O)c1)C1C(=O)N(c2ccc(C)c(C)c2)N=C1C (stereo unspecified)	-1%[46.1 µM]	?	0.71µM*	?	10µM*	-2%
COc1ccc(OC)c(-n2nnnc2SCC(=O)Nc2ccc(C(=O)N3CCCCC3)cc2)c1	-17%[46.1 µM]	-10%	1.4µM*	-17%	0.35µM*	5%
CCOC(=O)Nc1ccc(NCc2ccc(F)cc2)nc1N	-8%[46.1 µM]	18µM*	?	?	?	?
COc1ccc(CNC(=O)c2sc(=S)n(-c3ccccc3)c2N)cc1	2%	/	/	0%[0.0958 µM]	/	4%[0.0958 µM]
CCOC(=O)c1c(NC(=O)c2nc(SCC)ncc2Cl)sc(C(C)=O)c1C	/	-5%	/	-13%	/	-2%
Cc1ccc2cc(CN(Cc3nnnn3C3CCCC3)C3CCCCC3)c(=O)[nH]c2c1C	-12%[46.1 µM]	7%	7.9µM*	6%	-8%	2%
O=C(CCN1CCN(S(=O)(=O)c2ccc(Cl)cc2)CC1)Nc1ccccc1F	-39%	-5%	?	-13%	/	3%
CC(=O)CCOC1CCCCO1 (stereo unspecified)	/	-2%	9%	-2%	-8%	2%
CCOC(=O)CNC(=O)CSc1nc(-c2ccccc2)ns1	3%	0%	25µM*	2%	/	-1%
O=C(COC(=O)c1cn(-c2ccccc2)nc1-c1ccccc1)Nc1ncc(Cl)cc1Cl	-32%	-4%	/	?	/	-8%
O=C(CCCCCNC(=O)c1ccccc1)N=Nc1c(O)[nH]c2c(Br)cc(Br)cc12	-57%	6.3µM*	?	?	/	-1%
Cn1c(N)c(C(=O)Nc2ccc3ccccc3c2)sc1=S	-10%[46.1 µM]	?	13µM*	-28%	8.9µM*	-8%
Cc1cccc(C(CC(=O)N2CCCC2)c2ccccc2)c1O (stereo unspecified)	-13%[46.1 µM]	-7%	-1%	-1%	11µM*	5%
CC(C)OC(=O)c1c(NC(=O)CCn2nnc3ccccc32)sc2c1CCCC2	-24%[46.1 µM]	-12%	25µM*	-15%	-27%	-8%
CN(C)Cc1cc(C(C)(C)C)cc(CNC2CCCCC2)c1O	/	/	1%[13.5 µM]	/	-9%	/
Cc1ccc(O)c(-c2cc3ccccc3[nH]2)c1	9%[46.1 µM]	13µM*	?	16µM*[quencher]	?	11%
O=[N+]([O-])c1cc(Br)cc(C=Nc2ccc3c(c2)OCO3)c1O	?	?	10µM*	?	/	?
COc1ccc(O)c(/C=c2/sc3nc4cc(C)c(C)cc4n3c2=O)c1	-23%[46.1 µM]	22µM*	?	?	7.9µM*	?
CCSc1ccccc1C(=O)NCc1ccco1	-4%[46.1 µM]	-9%	2%	-10%	13µM*	-4%
N#Cc1c(N2CCCC2)nc(N)c2c(N)nc(N3CCCC3)cc12	-7%[46.1 µM]	?	?	13µM*[quencher]	?	11%
